Inconclusive results are not listed. A call without a number means that no potency is given here. A number with no mark means an inactive call. Calls of active or inactive are those of the source. Calls come from the whole dose curve; as a rule, active = well fitted cell-killing curve with a large enough effect in the repeat runs; inconclusive = weak or mixed curves, or effect the other way; inactive = flat fitted curve, though single readings scatter.
Test: qHTS RealTime-Glo MT Cell Viability Assay in HepG2 cells - 0 hour (AID 1224889); note: nearly all actives have a fitted effect of over 50% in size
Conditions: RealTime-Glo luminescence; series mostly up to 76.8 µM
Source text: U.S. Tox21 Program National Center for Advancing Translational Sciences [NCATS] NIH Chemical Genomics Center [NCGC] U.S. Environmental Protection Agency [EPA] National Institutes of Environmental Health Sciences [NIEHS] National Toxicology Program [NTP] U.S. Food and Drug Administration [FDA] Tox21 Assay Overview: Measure of cell viability is critical in the cell-base assay. Analysis of cell viability is necessary for the characterization of cell responses to cytotoxic drugs and environmental stress. A RealTime-Glo MT Cell Viability Assay to monitor cell viability in real time of continues cell culture during 40 hours of compound treatment was used to screen Tox21 10K library compounds in HepG2 cells. The RealTime-Glo MT Cell Viability Assay is a nonlytic, homogeneous, bioluminescent method to measure cell viability in real time using a simple, plate-based method. The assay involves adding NanoLuc luciferase and a cell-permeant prosubstrate to cells in culture. Viable cells reduce the proprietary prosubstrate to generate a substrate for NanoLuc luciferase. This substrate diffuses from cells into the surrounding culture medium, where it is rapidly used by the NanoLuc Enzyme to produce a luminescent signal. The signal correlates with the number of viable cells, making the assay well suited for cytotoxicity studies.
Tox21 Assay Protocol Summary: The mixture of HepG2 cell suspension and reagents were dispensed at 600cells/6 ul/well in 1536-well tissue culture treated black solid bottom plates using a Multidrop dispenser. After the assay plates were incubated at a 37 C/5% CO2 incubator for 5 hours, 23 nL of compounds dissolved in DMSO, positive and negative controls was transferred to the assay plate by a pintool work station. The plates were incubated at 37 C for 40 hours. The luminescence intensity were measured at 0h, 8h, 16h, 24h, 32h and 40h time points using ViewLux plate reader during compound treatment.

Row | Structure (SMILES) | Potency | activity change, negative = cytotoxicity
1 | CCC(C)(CN(C)C)OC(=O)c1ccccc1 (stereo not given) | inactive | 
2 | CCOc1c(N2CCOCC2)cnn(C)c1=O | inactive | 
3 | O=C(O)CNC(=O)c1ccccc1 | inactive | 
4 | NCCCC(N)(C(=O)O)C(F)F (stereo not given) | inactive | 
5 | CC[N+](CC)(CC(=O)Nc1c(C)cccc1C)Cc1ccccc1 (tested in a mixture with another compound) | inactive | 
6 | C[N+](C)(CCOc1ccccc1)Cc1cccs1 | inactive | 
7 | C=C[Si](OC(C)=O)(OC(C)=O)OC(C)=O | inactive | 
8 | C[N+]1(CC2COC(c3ccccc3)(c3ccccc3)O2)CCCCC1 (stereo not given) |  | -6.4% [at 15.8 µM]
9 | COC(=O)Nc1ccc(Cl)c(Cl)c1 | inactive | 
10 | CCCc1ncc(C[n+]2ccccc2C)c(N)n1 | inactive | 
11 | CC(C)[C@H]1CC[C@@H](C)CC1=O | inactive | 
12 | CC[N+](CC)(CC)CCOc1cccc(OCC[N+](CC)(CC)CC)c1OCC[N+](CC)(CC)CC | inactive | 
13 | CC1=CCC(O)(C(C)C)CC1 (stereo not given) | inactive | 
14 | CCCCCCCCN1CCCC1=O | inactive | 
15 | O=C(c1ccccc1)C1(O)CCCCC1 | inactive | 
16 | OCCCCCO | inactive | 
17 | CCN[C@@H]1C[C@H](N)[C@@H](OC2OC(CN)=CCC2N)[C@H](O)[C@H]1O[C@H]1OC[C@](C)(O)[C@H](NC)[C@H]1O (stereo not given in full) |  | 0.414% [at 0.29 µM]
18 | Nc1ccn([C@@H]2O[C@H](CO)[C@@H](O)[C@@H]2O)c(=O)n1 | inactive | 
19 | Cc1coc2ccccc2c1=O | inactive | 
20 | CCCCCC(C)N (stereo not given) | inactive | 

Row | Structure (SMILES) | Potency | activity change, negative = cytotoxicity
21 | O=[N+]([O-])c1ccc(/C=N\O)o1 | inactive | 
22 | C=CC(=O)OCCCl | inactive | 
23 | Cc1ccccc1N=C(N)N=C(N)N | inactive | 
24 | NC(=O)Cc1cccc2ccccc12 | inactive | 
25 | CCN(Cc1ccccc1)c1ccccc1 | inactive | 
26 | Nc1ccn([C@@H]2O[C@H](CO)[C@@H](O)C2O)c(=O)n1 (stereo not given in full) | inactive | 
27 | CCCC(C)C(=O)OCC (stereo not given) | inactive | 
28 | Nc1c2c(nc3c1CCC3)CCCC2 | inactive | 
29 | COc1ccnc(CS(=O)c2nc3cc(OC(F)F)ccc3[nH]2)c1OC (stereo not given) | inactive | 
30 | CO/N=C(\C(=O)N[C@@H]1C(=O)N2C(C(=O)O)=C(CSc3nc(=O)c(O)nn3C)CS[C@H]12)c1csc(N)n1 | inactive | 
31 | CN1CCC(=C2c3ccccc3CCc3cccnc32)CC1 | inactive | 
32 | O=C(O)Cc1csc(-c2ccc(Cl)cc2)n1 | inactive | 
33 | CC(N)C12CC3CC(CC(C3)C1)C2 (stereo not given) | inactive | 
34 | CC12CCC(C(=O)C1=O)C2(C)C (stereo not given) | inactive | 
35 | CC(C)CC(C)(N)C#N (stereo not given) | inactive | 
36 | OCCc1ccccn1 | inactive | 
37 | CC(C)(C)OC(=O)c1cccc(N)c1 | inactive | 
38 | CCCCCCCCCC[N+](C)(C)[O-] | inactive | 
39 | CC(=O)Oc1cccc(C)c1 | inactive | 
40 | CN(C)C(=O)Oc1ccc[n+](C)c1 | inactive | 

Source: PubChem BioAssay (Tox21)
